# High-throughput results: PubChem, National Center for Advancing Translational Sciences (NCATS)
# Only some compounds are listed: those with a hit (about 1.7% of all), similar ones and a draw of the others.
# Giardia kill: Small Molecules that selectively kill Giardia lamblia: qHTS. 340,000 tested, 0.15% active. Giardia lamblia trophozoite viability. activity change, % at 7.66 µM, hits read low; in the data active = activity change below about -80%; inconclusive = between about -30% and that limit;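 note: parasites exposed to compound for two days anaerobically before the ATP read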
#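 Anaerobic 48 hrs incubation at 37 deg C of 100 trophozoites/well with test compounds; ATPLite 1-Step luminescence, 15-30 min RT, reports cellular ATP as viability.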
# KCNH2 3.1 inh: qHTS for Inhibitors of KCHN2 3.1: Mutant qHTS. Potassium voltage-gated channel subfamily H member 2, brain isoform KCNH2 3.1 (human). U2OS KCNH2 3.1, thallium flux FluxOr; stronger effect = lower value. activity change, % (tested at about 1.8 µM). 340,000 tested, 0.95% active;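 active = maximum activity change below -70%; inconclusive = maximum activity change from -70% to -50%; inactive = maximum activity change above -50%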;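 note: thallium influx rate constant from kinetic fluorescence after stimulation buffer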
#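 Steps: virus added to U2OS suspension (4 h, RT, dark); medium with 10% FBS added, cells plated, 37 C overnight; FluxOr/Red40 loading buffer 45 min RT; stimulation buffer, 2 min kinetic read; rate constant normalized.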
# USP1-UAF1 inh: Inhibitors of USP1/UAF1: Primary Screen; AID 743255, 2014; 390,000 tested, 0.23% active; Ubiquitin carboxyl-terminal hydrolase 1 (Homo sapiens), O94782; recombinant USP1/UAF1, Ub-Rhodamine cleavage fluorescence; Potency, µM (doses to about 57.1 µM), for inactives: at the highest dose activity change, negative = inhibition, usual class: inhibitors; active = well fitted inhibition curve with a large enough effect; inconclusive = small, poorly fitted or top-dose-only effect; inactive = no such curve, though single readings can be large or run the other way; note: potency is the fitted concentration of half-maximal effect; nearly all actives have a fitted effect of over 60% in size
#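 In this screen, compounds sit with the deubiquitinase complex (1nM) for 15 min at room temperature before Ub-Rho is added at 150nM final. Fluorescence rise is then followed for 6 reads every 60 seconds.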
# hERG WT inh: qHTS for Inhibitors of KCHN2 3.1: Wildtype qHTS. Voltage-gated inwardly rectifying potassium channel KCNH2 (Homo sapiens), Q12809. AID 720551, 2013. 340,000 tested, 0.37% active. activity change, % at 1.84 µM. U2OS, BacMam KCNH2, thallium flux FluxOr; stronger effect = lower value;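 active = maximum activity change below -70%; inconclusive = maximum activity change between -70% and -50%; inactive = maximum activity change above -50%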
#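 U2OS cells were transduced with wild-type KCNH2 virus (2.03 x 10^8 / mL) for 4 h at room temperature, then cultured overnight at 37 C. Thallium flux was read with FluxOr dye. Rate constants were normalized to DMSO controls.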
# Coupling enz: qHTS Assay for Inhibitors of Fructose-1,6-bisphosphate Aldolase from Giardia Lamblia: Coupling assay counterscreen; coupling enzyme system counterscreen, AmpLite Red fluorescence; activity change, negative = inhibition, % at 58.2 µM, hits read low; 290,000 tested, 0.67% active; AID 2472, 2010; in the data active = activity change below about -30%
#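 Compounds tested against the coupling enzymes alone at 57.5 uM final; readout was AmpLite Red fluorescence (525/598 nm) after 20 min at RT.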
# Numbers without * were called inactive; u = inconclusive; x = no result shown. % is set by controls: 0 for no effect and ±100 for the full control effect.
SMILES,Giardia kill,KCNH2 3.1 inh,USP1-UAF1 inh,hERG WT inh,Coupling enz
CCN1CCc2c(sc(NC(=O)c3ccc(S(=O)(=O)N(CC)c4ccccc4)cc3)c2C(N)=O)C1,-12,-38,28µM*,-5,x
CC(=O)N(C1=C(N)C(=O)c2ccccc2C1=O)C(C)C,-15,7,u,-5,-43*
Cc1nn(C)c2c1c(-c1ccccc1)cc(=O)n2CC(=O)NC(C)(C)C,x,x,-1%,x,x
Cc1c(CN2CCC(n3nccc3NC(=O)C3CC3)CC2)[nH]c2ccccc12,14,-74*,-17%,-21,x
O=c1oc2ccccc2c(Nc2ccccc2O)c1[N+](=O)[O-],-16,-3,-9%,-25,0
CCOC(=O)c1sc2nc(CSc3ccccc3)nc(N3CCC(C(N)=O)CC3)c2c1C,-1,-191*,-19%,-225*,4
c1ccc(COc2ncnc3c2ncn3CCCNCC(c2ccccc2)c2ccccc2)cc1,x,-72*,1%,-18,x
CCNc1ccc(N=Nc2c(C)n(C)n(-c3ccccc3)c2=O)cc1,-98*,-16,-7%,-4,-3
CCN(CC)C(=O)c1cccc2c1C(=O)c1ccccc1-2,-19,-6,-24%,-9,3
CCOc1ccccc1NC(=O)C1CCN(S(=O)(=O)c2ccc3[nH]c4c(c3c2)CCCCC4)CC1,x,x,-12%,x,x
COc1ccc(CN2CCN(CCSc3ccc(C)cc3)CC2)c(OC)c1OC,-4,-77*,-19%,52,0
CCOc1ccc(-n2c(-c3ccc(Br)cc3)c[n+]3c2CCCCC3)cc1,20,-85*,-22%,-81*,-5
N#C/C(=C/c1ccc(Br)s1)C(=O)NCCc1c[nH]c2ccccc12,-2,-7,-19%,-74*,4
Cc1c(Cl)cccc1NC(=O)C(CCS(C)(=O)=O)N1Cc2ccccc2C1=O (configuration not stated),x,x,-2%,x,x
Cc1ccc(OCC(=O)Nc2ccc3nc(SCC(=O)N4CCOCC4)sc3c2)cc1C,x,x,-5%,x,x
O=[N+]([O-])c1ccc(OCC(O)CN2CCN(c3ccccc3F)CC2)cc1 (configuration not stated),-6,-97*,-23%,-76*,5
COc1cc(C(=O)N(C)CC2CCN(CCc3cccc(C(F)(F)F)c3)CC2)ccc1C,1,-72*,-8%,-2,0
CCc1ccccc1NNC(=O)c1sccc1Cl,22,x,x,x,x
CCN(Cc1ccccc1)C1CCN(Cc2ccccc2)CC1,-15,3,-17%,14,1
C[C@@H]1CCCCO[C@H](CN(C)S(=O)(=O)c2cccs2)[C@H](C)CN([C@@H](C)CO)C(=O)c2cc(NC(=O)NC3CCCCC3)ccc2O1,x,-99*,-5%,-9,x
O=S(=O)(c1ccc(Cl)cc1)c1nc(-c2ccco2)oc1SCc1ccccc1F,x,x,-24%,x,x
O=[N+]([O-])c1ccc(N2CCN(c3ccc([N+](=O)[O-])cc3CO)CC2)c(CO)c1,5,-89*,-16%,u,1
CCCCCc1cc(=O)oc2c(C(CCN3CCCC(C)C3)c3ccc(OC)cc3)c(OC)cc(OC)c12 (configuration not stated),0,-91*,-4%,-115*,0
CCC(C)NC(=O)CN1C(=O)NC2(CCc3ccccc3C2)C1=O (configuration not stated),-24,-77*,-9%,0,-1
O=c1cc(-c2cccc(F)c2)[nH]c2ccc(Cl)cc12,x,x,x,x,-3
SMILES,Giardia kill,KCNH2 3.1 inh,USP1-UAF1 inh,hERG WT inh,Coupling enz
COc1cccc(CNC(=O)CN(c2ccc(C(C)C)cc2)S(=O)(=O)c2c(C)n[nH]c2C)c1,x,x,-32%,x,x
CCOc1ccc(NC(=O)CN2CCN(CC(=O)Nc3ccc(F)cc3F)CC2)cc1,x,x,-24%,x,x
Cc1cccc(NC(=O)/C(=C/c2cccc([N+](=O)[O-])c2)NC(=O)c2cccs2)c1,-8,-10,-18%,31,3
O=C(C1=C(O)C(=O)N(CCc2ccccc2)C1c1cccs1)c1ccco1 (configuration not stated),-8,-124*,-15%,-1,7
COc1ccc(CNCCC(c2ccccc2)c2ccc(OC(C)C)cc2)cc1OC (configuration not stated),-22,u,-11%,u,2
CCN(CCCCO)c1nc(C)nc2c1c(C)c(C)n2-c1c(C)cc(C)cc1C,x,x,x,x,4
O=C1OC2(c3cc(I)c(O)c(I)c3Oc3c2cc(I)c(O)c3I)c2c(Cl)c(Cl)c(Cl)c(Cl)c21,x,x,x,x,2
CCN(CC)CCn1c(SCC(=O)Nc2ccc3c(c2)CCC3)nc2ccccc2c1=O,18,-87*,-8%,-9,x
CCn1cc(C(=O)Nc2ccc(Cl)cc2Cl)cn1,-3,25,-20%,2,x
CCc1c(C)nc(SCC(=O)N2CCN(c3ccccc3)CC2)[nH]c1=O,-8,x,-10%,-79*,1
O=C(NCc1ccc2c(c1)OCO2)c1ccc2c(c1)N(Cc1ccccc1F)C(=O)c1ccccc1S2=O (configuration not stated),x,x,-26%,x,x
Cn1nnnc1SCCNCc1ccccc1OCc1ccc(Cl)cc1,1,2,-6%,32,-2
Cc1ccc(-c2nc3n(n2)Cc2ccccc2-3)cc1,u,-13,-4%,13,-12
COc1ccc(NC(C)=O)cc1S(=O)(=O)N1CCN(C(=O)c2ccccc2F)CC1,3,7,-20%,3,2
COC(=O)c1cc(Cl)c(NC(=O)/C=C/c2ccc(Cl)cc2)cc1OC,9,-80*,-13%,-27,1
CC1=C(n2nnc([N+](=O)[O-])n2)C(c2cccnc2)C(C#N)=C(N)O1 (configuration not stated),-13,-7,-20%,8,-67*
COc1ccc(-c2ccc(CN3C(C(C)C)C(=O)N(Cc4cn(CCC5OCCO5)nn4)CCS3(=O)=O)cc2)cc1 (configuration not stated),x,5,-20%,1,x
O=[N+]([O-])c1ccc(S(=O)(=O)N2CCN(c3ccnc4cc(Cl)ccc34)CC2)cc1,-8,-92*,-19%,-124*,x
Cc1cc(NC(=O)CCC(=O)N(c2ccccc2)C(C(=O)NC2CCCC2)c2cccs2)no1 (configuration not stated),7,-186*,-11%,4,3
COc1ccc(/C=N/NC(=O)c2ccncc2)cc1CN1CCN(c2ccc(F)cc2)CC1,18,-90*,-3%,18,2
CCCNC(=O)c1ccc(N2CCC3(CC2)CC(c2cccc(Br)c2)=NO3)c(NC(=O)c2ccc(Br)cc2)c1,-7,-111*,-25%,-83*,x
